Mdm2-MdmX inh – human Mdm2/MdmX binding inhibition | inhibition, % at 8 µM | hit rate 3% among 330,000 | AID 485346 | SaOS-2 split-luciferase Mdm2/MdmX complementation, luminescence;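 active = inhibition of at least 50% at 8 µM in the primary screen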
Target sequence (O15151 whole entry, looked up): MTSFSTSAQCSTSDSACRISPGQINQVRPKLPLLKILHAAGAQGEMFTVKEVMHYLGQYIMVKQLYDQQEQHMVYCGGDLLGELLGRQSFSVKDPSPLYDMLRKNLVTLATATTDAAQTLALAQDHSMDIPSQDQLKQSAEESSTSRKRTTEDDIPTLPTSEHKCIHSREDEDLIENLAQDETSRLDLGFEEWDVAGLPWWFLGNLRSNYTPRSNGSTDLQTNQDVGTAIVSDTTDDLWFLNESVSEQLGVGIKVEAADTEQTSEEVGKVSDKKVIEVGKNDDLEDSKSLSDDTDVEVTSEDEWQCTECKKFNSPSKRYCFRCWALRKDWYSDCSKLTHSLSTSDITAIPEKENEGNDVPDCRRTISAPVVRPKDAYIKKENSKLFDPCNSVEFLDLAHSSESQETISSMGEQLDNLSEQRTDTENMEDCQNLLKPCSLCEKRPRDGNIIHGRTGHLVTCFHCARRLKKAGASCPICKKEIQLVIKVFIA
Target sequence (Q00987 whole entry, looked up): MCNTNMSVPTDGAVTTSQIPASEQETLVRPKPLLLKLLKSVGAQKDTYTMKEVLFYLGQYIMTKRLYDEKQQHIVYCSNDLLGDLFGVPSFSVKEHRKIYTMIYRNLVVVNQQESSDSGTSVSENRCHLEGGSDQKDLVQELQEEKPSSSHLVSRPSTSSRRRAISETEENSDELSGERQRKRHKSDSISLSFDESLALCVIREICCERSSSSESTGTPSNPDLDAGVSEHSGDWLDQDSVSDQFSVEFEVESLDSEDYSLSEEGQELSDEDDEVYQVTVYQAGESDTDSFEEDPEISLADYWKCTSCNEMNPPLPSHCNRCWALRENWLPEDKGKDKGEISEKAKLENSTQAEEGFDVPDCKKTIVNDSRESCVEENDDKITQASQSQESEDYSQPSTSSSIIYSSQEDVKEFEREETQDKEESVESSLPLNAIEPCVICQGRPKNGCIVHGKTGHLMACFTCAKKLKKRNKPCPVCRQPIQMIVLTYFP
Jurkat NFkB inh – inhibitors of the PMA/ionomycin-induced NF-kB reporter in Jurkat cells; PMA/ionomycin-induced NF-kB luciferase reporter, luminescence; inhibition, % at 4 µM; hit rate 0.53% among 330,000; AID 435003; in the data active = inhibition above about 50%
aSyn UTR inh – 5' untranslated region of α-synuclein, MLPCN primary screen; inhibition, % (tested at 7.5 µM); hit rate 0.82% among 300,000; AID 1813; alpha-synuclein 5'UTR reporter, inhibitor activity; in the data active = inhibition above about 60%;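 note: H4 neuroglioblastoma cells stably carrying SNCA 5'UTR luciferase fusion; 0% = DMSO wells and 100% = positive control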
Gli-Sufu antag – Gli-Sufu pathway antagonism | Sufu-KO-LIGHT fibroblasts, Gli luciferase reporter luminescence | inhibition, % at 5 µM | hit rate 0.74% among 340,000 | AID 588413;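 active = inhibition above about 55%, limit read from the data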;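 note: 0% = DMSO-treated cells and 100% = wells with medium but no cells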
697 NFkB inh – lowers PMA/ionomycin-induced NF-kB signal in 697 B cells; AID 435022; 697 B-cell NF-kB luciferase reporter, 16 h; hit rate 0.33% among 330,000; inhibition, % at 4 µM; in the data active = inhibition above about 35%
KLF5 inh – suppresses KLF5 promoter-driven expression; DLD-1 KLF5 promoter-luciferase reporter, luminescence; inhibition, % at 5 µM; hit rate 0.23% among 290,000; AID 1700;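 active = inhibition above a per-plate limit of that plate's mean compound inhibition plus 3 SD, cut at about 60% in these data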;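 note: 0% = DMSO wells and 100% = LY294002 at 200 µM; higher means less KLF5 promoter-driven luciferase light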
Jurkat NFkB conf – inhibitors of the PMA/ionomycin-induced NF-kB reporter in Jurkat cells, retest | shares compounds with Jurkat NFkB inh | Jurkat NF-kB luciferase, 16 h | inhibition, % at 4 µM | hit rate 27% among 2,700;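 active = inhibition reaching about 45% at 4 µM in either replicate, limit read from the data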;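 note: plate controls were PMA/ionomycin stimulated DMSO wells for no effect and unstimulated DMSO wells for full effect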
The depositor's hits bear a star; x = no result shown. Sampled rows, rich in hits. Any-hit rate of the full collection: about 4.1%.

SMILES	Mdm2-MdmX inh	Jurkat NFkB inh	aSyn UTR inh	Gli-Sufu antag	697 NFkB inh	KLF5 inh	Jurkat NFkB conf
CCOC(=O)c1c(C)[nH]c(C(=O)N/N=C/c2ccc(OC)c(OC)c2)c1C	47.9	55.4*	-8.8	3.2	-21.7	35.8	10.5
N#C/C(=C\c1ccccc1)c1ccccn1	-0.8	-38.6	-100.4	-31.8	-32.3	-16.3	x
Cc1cc(C)n(S(=O)(=O)c2ccc3oc(=O)ccc3c2)n1	20.6	19.7	-11.9	-0.2	19.1	-12.9	x
CCOc1ccccc1-n1c(SCC(=O)Nc2ccccc2C(=O)O)nc2ccccc2c1=O	28.4	11.6	-57.0	10.4	-41.5	-17.7	x
O=C(O)/C=C/c1ccc(S(=O)(=O)NCc2cccnc2)cc1	11.7	14.0	4.9	2.2	19.1	-46.1	x
CCN(c1ccccc1)S(=O)(=O)c1ccc(N2CCN(c3ccc(OC)cc3)CC2)nc1	3.0	-9.1	x	23.8	-21.4	x	x
COc1ccc(N2CCN(C(=O)CSc3nnc4n3C(C)(C)Cc3ccccc3-4)CC2)cc1	21.3	9.8	5.1	14.4	-17.3	-14.1	x
O=C(NCCO)C(=O)NCC1OCCCN1S(=O)(=O)c1cc(F)ccc1F (stereo not given)	10.1	16.4	-11.6	-1.4	7.9	-32.9	x
Cc1ccc2c(c1)Sc1c(ccc3ccccc13)N2	-65.4	-170.8	-6.2	-91.8	-219.3	-58.3	-28.0
Cc1cc(=O)[nH]c(N/N=C/C(C)c2ccccc2)n1 (stereo not given)	-3.2	-5.5	-5.3	4.6	20.9	-16.2	x
Cc1cccc(C)c1OCc1cc(C(=O)N2CCN(c3ccccc3)CC2C)no1 (stereo not given)	-9.9	-6.6	0.4	3.2	2.9	-8.5	x
O=C(Nc1nc2ccccc2[nH]1)c1ccccc1O	-49.2	-61.2	-73.8	-41.0	-187.2	-63.4	x
COCCN1C(=O)C(=O)/C(=C(/O)c2ccc(S(=O)(=O)N3CCOCC3)cc2)C1c1cccc([N+](=O)[O-])c1 (stereo not given)	26.3	6.9	0.3	-8.0	0.2	-22.4	x
COc1cccc(NCc2cc(=O)oc3cc(C)c(C(C)C)cc23)c1	15.1	2.3	9.9	5.9	-8.3	-20.0	x
Nc1ncnc2c1ncn2[C@H]1C[C@H](O)[C@@H](CO)O1	-13.2	-0.1	x	-4.2	17.5	-25.9	x
COc1cc(Br)cc(CNc2ccc(F)c([N+](=O)[O-])c2)c1O	12.3	-13.7	4.0	13.1	11.0	-10.1	x
O=C(Cc1c(F)cccc1Cl)N1CCN(S(=O)(=O)c2cccc(F)c2)CC1	17.3	10.8	-0.6	0.3	11.2	x	x
CCCN(CCC)Cc1cc2ccccc2c2c1COC2	12.4	3.4	0.1	1.7	6.4	-8.9	x
CCN(CC)S(=O)(=O)c1ccc(NC(=O)c2ccc(CN3CCOCC3)cc2)cc1	10.1	58.2*	-13.8	9.5	5.4	4.8	57.7*
O=C(CCN1C(=O)/C(=C/c2ccccc2Cl)SC1=S)NNC(=O)c1cccnc1	2.4	-2.7	-21.3	5.5	-5.7	5.7	x
NC(=O)c1ccc(NC(=O)COC(=O)CC2Sc3ccccc3NC2=O)cc1 (stereo not given)	-18.2	-3.3	x	-1.0	-3.0	x	x
Cc1cc(C)c(C)c(OC(=O)c2sc(Cl)nc2C)c1	17.8	72.0*	-21.2	3.4	-15.5	11.0	37.9
C[C@H](CO)N1C[C@H](C)[C@@H](CN(C)C(=O)Nc2ccccc2)Oc2c(NC(=O)C3CCCCC3)cccc2C1=O	9.5	9.6	x	-0.4	3.9	x	x
COCCn1c(SCC(=O)N2CCOCC2)nnc1-c1ccncc1	11.7	16.5	3.7	22.8	4.9	4.5	x
Nc1nc(-c2cccnc2)nc2sc3c(c12)CCCC3	-106.4	-159.1	-122.3	-105.4	-158.3	-160.8	-53.4
SMILES	Mdm2-MdmX inh	Jurkat NFkB inh	aSyn UTR inh	Gli-Sufu antag	697 NFkB inh	KLF5 inh	Jurkat NFkB conf
COc1ccccc1[C@H]1C(c2ccccc2)=NN(c2ccccc2)[C@@H]1CO	38.1	x	x	7.4	1.1	x	x
COc1ccc(C(=O)c2coc(-c3ccccc3C(=O)O)c2C(=O)O)cc1	-5.1	5.6	-30.2	2.1	-4.9	-25.5	x
COc1cc(NC(=O)c2c(OC)cccc2OC)ccc1NC(=O)c1cc2ccccc2o1	-18.0	-62.9	-205.4	-45.2	-56.5	-99.4	x
O=C(N/N=C/c1cccnc1)c1cc(-c2ccccc2)nc2ccccc12	14.7	-8.5	-18.8	3.8	-1.2	-22.1	x
CN(C(=O)c1cccc(NC(=O)Cc2ccc(NC(=O)C3CCCN(S(=O)(=O)c4cccc([N+](=O)[O-])c4)C3)cc2)c1)C1CCCCC1 (stereo not given)	x	x	x	0.5	x	x	x
COc1ccc(N/C=C/C(=O)c2ccc(Cl)cc2)cc1	-124.6	-174.2	-105.1	-91.0	-194.7	-2.6	-1.2
Cc1ccc2c(c1)-c1nc3ccccc3cc1C2=NC1CCCCC1	x	x	x	-90.9	x	-113.4	x
